Assay outcomes deposited in PubChem by National Center for Advancing Translational Sciences (NCATS).
Hits are enriched below; roughly 11% of the tested compounds scored in any of these assays.
L3MBTL1 block: inhibitors of human L3MBTL1; AlphaScreen L3MBTL1–H3K9me1 peptide binding; Potency, µM (highest dose often 57.1 µM), for inactives: at the highest dose activity, negative = inhibition, usual class: inhibitors; 0.66% of 230,000 active; note: % is set by controls: 0 for no effect and ±100 for the full control effect; nearly all actives have a fitted effect of over 60% in size
Target sequence (Q9Y468 whole entry, looked up): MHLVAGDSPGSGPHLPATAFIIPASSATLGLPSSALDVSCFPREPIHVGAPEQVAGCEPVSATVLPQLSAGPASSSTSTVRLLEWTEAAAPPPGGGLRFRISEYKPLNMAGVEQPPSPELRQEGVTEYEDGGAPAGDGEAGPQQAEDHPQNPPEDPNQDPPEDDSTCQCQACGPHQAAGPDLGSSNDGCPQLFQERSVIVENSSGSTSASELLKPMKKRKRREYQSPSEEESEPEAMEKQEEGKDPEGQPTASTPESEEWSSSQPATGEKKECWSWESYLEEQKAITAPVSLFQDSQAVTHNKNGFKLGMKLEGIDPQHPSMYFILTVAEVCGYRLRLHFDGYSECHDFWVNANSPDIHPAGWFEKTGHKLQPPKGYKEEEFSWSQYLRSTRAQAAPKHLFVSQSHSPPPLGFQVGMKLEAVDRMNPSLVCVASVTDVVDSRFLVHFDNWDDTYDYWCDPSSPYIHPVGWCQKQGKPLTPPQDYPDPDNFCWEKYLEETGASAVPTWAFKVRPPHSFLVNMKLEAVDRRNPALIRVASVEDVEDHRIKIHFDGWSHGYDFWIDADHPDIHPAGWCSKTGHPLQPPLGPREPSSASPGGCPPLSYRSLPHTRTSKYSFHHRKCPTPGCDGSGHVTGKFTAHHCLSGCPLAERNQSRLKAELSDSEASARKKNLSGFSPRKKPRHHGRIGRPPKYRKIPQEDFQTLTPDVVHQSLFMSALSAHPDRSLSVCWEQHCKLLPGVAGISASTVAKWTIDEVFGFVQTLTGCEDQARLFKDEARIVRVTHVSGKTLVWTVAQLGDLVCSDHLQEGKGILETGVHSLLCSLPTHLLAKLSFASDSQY
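AlphaScreen assay: L3MBTL1 (50 nM final) was preincubated 30 min at room temperature with biotinylated H3(1-15)K9me1 peptide (75 nM final), then 30 min with library compounds; streptavidin donor and nickel chelate acceptor beads (10 ug/mL final) added, 30 min dark.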
BAZ2B inh: inhibitors of human BAZ2B bromodomain; Q9UIF8; AlphaScreen BAZ2B-H3K14Ac peptide displacement; Potency, µM (highest dose often 114 µM), for inactives: top-dose activity change, negative = inhibition, usual class: inhibitors; 4.4% of 360,000 active; AID 504333; note: % is set by controls: 0 for no effect and ±100 for the full control effect; nearly all actives have a fitted effect of over 60% in size
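BAZ2B (50 nM) with biotin-H3(5-23)K14Ac peptide (50 nM) in PBS pH 7.4, 0.01% Tween-20, preformed 30 min, then compound 30 min at room temperature; top concentration 110uM. AlphaScreen streptavidin donor/nickel chelate acceptor beads (10 ug/mL final), 20 min dark, signal read.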
JMJD2A Tudor: inhibitors of human JMJD2A Tudor domain. AID 504339. 4.4% of 390,000 active. O75164. AlphaScreen JMJD2A-Tudor / H3K4me3 peptide binding. Potency, µM (series often up to 114 µM), for the others: top-dose activity change, negative = inhibition, usual class: inhibitors; note: % is set by controls: 0 for no effect and ±100 for the full control effect; nearly all actives have a fitted effect of over 50% in size
G9a block: blocks human histone lysine methyltransferase G9a. Q96KQ7. G9a H3K9 monomethylation, AlphaScreen, 2 h. 8.8% of 350,000 active. AID 504332. Potency, µM (top dose mostly 102 µM), for inactives: at the highest dose activity, negative = inhibition, usual class: inhibitors; note: % is set by controls: 0 for no effect and ±100 for the full control effect; nearly all actives have a fitted effect of over 75% in size
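AlphaScreen read-out: biotin-H3K9 peptide (500 nM) methylation by 20 nM enzyme with 20 uM SAM, 2 h at room temperature after 15 min compound preincubation; anti-monomethyl H3K9 antibody plus donor/acceptor beads, 10 min dark.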
HP1b binding inh: HP1-beta chromodomain-methylated histone interaction inhibition; Potency, µM (highest dose often 114 µM), for inactives: top-dose activity change, negative = inhibition, actives largely listed as inhibitors; P83916; AID 540317; 0.56% of 390,000 active; AlphaScreen HP1-beta / biotin-H3K9me3 peptide binding; note: nearly all actives have a fitted effect of over 70% in size
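AlphaScreen: HP1-beta (50 nM) preformed 30 min with biotin-H3(1-18)K9me3 peptide (50 nM) in PBS pH 7.4, 0.01% Tween-20. Compound added for 30 min at RT, then streptavidin donor/nickel chelate acceptor beads (10 ug/mL) for 30 min.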
* marks the source's active call; other numbers are inactive results; u = inconclusive; x = not tested or not shown; [ ] = remark or other dose. Calls come from the whole dose curve; as a rule, active = well fitted inhibition curve with a large enough effect; inconclusive = small, poorly fitted or top-dose-only effect; inactive = no such curve, though single readings can be large or run the other way. Potency is the fitted concentration of half-maximal effect.

SMILES | L3MBTL1 block | BAZ2B inh | JMJD2A Tudor | G9a block | HP1b binding inh
NC(=S)NNc1ccnc2cc(Cl)ccc12 | -3% | 50µM* | 45µM* | 1µM* | u
Sc1oc(-c2ccccc2)cc1C=Nc1ccccc1 | x | 20µM* | 20µM* | 0.89µM* | u
CCC1Sc2ccccc2N(CC(=O)NCc2ccc(C)cc2)C1=O (centres undefined) | x | 3% | -10% | 7%[59 µM] | 35%
S=c1[nH]nc(C2CCCCC2)n1/N=C/c1ccc(Cl)cc1 | x | -22% | -31% | 40µM* | 13%
COc1cccc(OCc2nc3ccccc3n2CCOc2ccc(C)cc2)c1 | x | 24% | 24% | 4%[59 µM] | 84%
COc1ccc(CNc2ccc3c(c2)ncn3C)cc1OC | 3% | -22% | -25% | 40µM* | 36%
Cc1cc(C)cc(NC(=O)C(Cc2ccccc2)NS(=O)(=O)c2ccc3c(c2)CCC(=O)N3)c1 (centres undefined) | x | -17% | -7% | 3%[59 µM] | 36%
O=C1CCCc2c1cc(-c1ccccc1)n2-c1ccc(O)cc1 | -12% | -6% | -6% | 4% | 29%
COC1=CC(=O)C(OC)=C(OC)C1=O | x | x | -5% | x | 32%
CCCCn1c(N)c(N(CCC(C)C)C(=O)C(C)N2C(=O)c3ccccc3C2=O)c(=O)[nH]c1=O (centres undefined) | -2% | 9% | -5% | 13µM* | 14%
C=CCn1c(-c2ccccc2OC)n[nH]c1=S | 5% | -9% | 6.3µM* | 2µM* | 41%
N=C1/C(=C\c2ccc(SCc3ccccc3)o2)C(=O)N=C2SC=NN12 | x | -20% | -31% | 50µM* | 24%
COc1ccc(-c2nc3cnc(N4CCN(C)CC4)nc3n(CCc3ccccc3)c2=O)cc1 | x | x | x | 10%[0.501 µM] | x
NC(=O)C(=O)N/N=C/c1cccc(C(F)(F)F)c1 | 6% | -11% | -8% | 5% | 6%
CCC1CCc2sc(C(=O)OCC(=O)N(CCOC)c3c(N)n(Cc4ccccc4)c(=O)[nH]c3=O)cc2C1 (centres undefined) | -11% | 1% | -8% | 28µM* | 11%
O=[S+]([O-])(c1ccc2c(c1)OCCO2)N1CCN([S+](=O)([O-])c2c(O)cc(F)cc2F)CC1 | x | x | -11% | x | x
CCc1ccc(CN(Cc2ccco2)C(=O)c2cc(-c3ccc(C)c(F)c3)on2)cc1 | x | u | -17% | -6%[59 µM] | 33%
Nc1[nH]n(-c2ccccc2)c(=O)c1N=Nc1ccc2c(c1)OCO2 | x | 4µM* | 10µM* | -110%[59 µM] | u
C=CCOc1ccc(C(=O)N(Cc2ccc(N(C)C)cc2)C2CCS(=O)(=O)C2)cc1 (centres undefined) | u | u | u | 50µM* | -21%
COC(=O)COc1cc(OCC(=O)OC)c2c(C)c(Cl)c(=O)oc2c1 | 7% | -12% | -9% | 10µM* | 20%
O=C(CCC(=O)N1CCN(c2ccccc2F)CC1)N1CCN(c2ccc(F)cc2)CC1 | 1% | -18% | 5%[57.1 µM] | 10% | -3%
O=C(OCC(=O)N1CCc2ccccc21)c1ccc[nH]c1=O | 1% | -10% | 14µM* | -16% | 0%
CCOC(=O)C1CCN(CC(=O)N2CCc3ccccc32)CC1 | x | 1% | -11% | 23% | 0%
CCOc1c(Br)cc(CNc2ccc(N3CCOCC3)cc2)cc1OC | x | 25µM* | 50µM* | 11µM* | u
COc1ccc(-c2cc(-c3ccc(Cl)cc3)c(C#N)c(SCC(=O)O)n2)cc1 | u | u | 79µM* | u | u
SMILES | L3MBTL1 block | BAZ2B inh | JMJD2A Tudor | G9a block | HP1b binding inh
Cc1cccc(N2CCN(C(=O)CN3CCSc4ccccc43)CC2C)c1 (centres undefined) | x | u | 50µM* | -44%[59 µM] | -15%[57 µM]
C[C@@H](NC(=O)[C@@H]1Cc2ccccc2CN1C(=O)OC(C)(C)C)C(=O)NC1CCCCC1 | x | 12% | -2% | 79µM* | 39%
CC1=Nc2cc(C(=O)NC3CCCCC3)ccc2Sc2ccc(Cl)cc21 | x | -10% | -24% | -6%[59 µM] | 16%
FC(F)(F)c1cc(C(F)(F)F)c2ccc(N/N=C/c3ccccc3)nc2n1 | -3% | 3% | -11% | -8%[59 µM] | 41%
COCCNC(=S)Nc1cccc2cnccc12 | x | -6% | -6% | 50µM* | 31%
COc1ccccc1NC(=O)CCNS(=O)(=O)c1ccc2c(c1)CCCC(=O)N2 | x | -3%[57.1 µM] | -18% | -19%[59 µM] | -15%
Cc1nnc(Nc2ccc(O)cc2)[nH]c1=O | u | -26% | -11% | 50µM* | 4%
O=C(NC(=S)Nc1ccccc1N1CCCCC1)c1ccc(F)cc1Cl | x | -30% | -20% | -7%[12.7 µM] | 17%
CCCCCOC(=O)Nc1nc(=O)n(C2O[C@H](C)[C@@H](O)[C@@H]2O)cc1F (some centres undefined) | x | x | x | 8%[59 µM] | x
CSCCC1NC2(C(=O)Nc3c(C)cc(Cl)cc32)[C@@H]2C(=O)N(C3CCCC3)C(=O)[C@H]12 (some centres undefined) | -13% | u | -34% | u | -10%
O=C(CSc1ccccn1)N1CCN(c2cccc(Cl)c2)CC1 | x | -20% | 79µM* | 2.8µM* | -1%
CCOc1ccc(N2C(=O)CC(SCC(=O)O)C2=O)cc1 (centres undefined) | 12% | -3% | 1% | 50µM* | 36%
Cc1cc(NC(=O)CSc2nc3c([nH]c4ccccc43)c(=O)n2-c2ccccc2)no1 | x | 2% | -6% | 14%[59 µM] | 14%[57 µM]
O=C1/C(=C\c2ccc(O)c(O)c2)SC(=S)N1Cc1ccccc1 | x | 8.9µM* | 2.2µM* | 4µM* | 10µM*
O=C(c1cc2ccccc2oc1=O)N(Cc1ccco1)Cc1cccs1 | x | -35% | -30% | 6%[12.7 µM] | -8%
CCCN1CNc2c(c(=O)[nH]c(=S)n2CCc2cc(OC)ccc2OC)C1 | x | x | -10% | x | 29%
COc1cc(NC(=O)Cc2noc3ccccc23)cc(OC)c1OC | x | u | u | -32%[59 µM] | -6%
CS(=O)(=O)c1ccc(C(=O)Nc2cc(S(C)(=O)=O)ccc2Cl)cc1 | 3% | 0% | -12% | 45µM* | 11%
COc1ccc(C(=O)c2sc3nc(-c4ccc(OC)cc4)ccc3c2N)cc1 | 26% | 15% | 8% | -1%[59 µM] | 63%
COc1ccc(C(=O)N2CCC[C@@]3(CCN(Cc4nccs4)C3)C2)cc1 | x | x | x | -7%[12.7 µM] | x
Cc1ccc(Nc2nc(N)nc(CN3CCN(C)CC3)n2)cc1C | 8% | 12% | x | u | x
COC(=O)C1=C(NC(=O)c2cccs2)CCS1 | -4% | -3% | x | 52%[12.7 µM] | x
NC(=S)C1COc2ccccc2O1 (centres undefined) | -1% | -9% | 2% | 45µM* | -7%
Cc1nn2c(C)c(C(=O)NCC(C)c3ccccc3)cnc2c1-c1ccccc1 (centres undefined) | x | 4% | -8% | 27%[59 µM] | 23%
